Results filed as inconclusive are left out. Unmarked numbers belong to inactive results. Calls follow the shape of the dose curve; as a rule, active = well fitted cell-killing curve with a large enough effect in the repeat runs; inconclusive = weak or mixed curves, or effect the other way; inactive = flat fitted curve, though single readings scatter.
Assay: qHTS RealTime-Glo MT Cell Viability Assay in HepG2 cells - 40 hour (AID 1224870); also: nearly all actives have a fitted effect of over 50% in size
Settings: RealTime-Glo luminescence; series mostly up to 76.8 µM; activity change, negative = cytotoxic: at the top concentration
From the text: National Center for Advancing Translational Sciences [NCATS]
NIH Chemical Genomics Center [NCGC]
U.S. Environmental Protection Agency [EPA]
National Institutes of Environmental Health Sciences [NIEHS]
National Toxicology Program [NTP]
U.S. Food and Drug Administration [FDA]
Measure of cell viability is critical in the cell-base assay. Analysis of cell viability is necessary for the characterization of cell responses to cytotoxic drugs and environmental stress. A RealTime-Glo MT Cell Viability Assay to monitor cell viability in real time of continues cell culture during 40 hours of compound treatment was used to screen Tox21 10K library compounds in HepG2 cells. The RealTime-Glo MT Cell Viability Assay is a nonlytic, homogeneous, bioluminescent method to measure cell viability in real time using a simple, plate-based method. The assay involves adding NanoLuc luciferase and a cell-permeant prosubstrate to cells in culture. Viable cells reduce the proprietary prosubstrate to generate a substrate for NanoLuc luciferase. This substrate diffuses from cells into the surrounding culture medium, where it is rapidly used by the NanoLuc Enzyme to produce a luminescent signal. The signal correlates with the number of viable cells, making the assay well suited for cytotoxicity studies.
Tox21 Assay Protocol Summary:
The mixture of HepG2 cell suspension and reagents were dispensed at 600cells/6 ul/well in 1536-well tissue culture treated black solid bottom plates using a Multidrop dispenser. After the assay plates were incubated at a 37 C/5% CO2 incubator for 5 hours, 23 nL of compounds dissolved in DMSO, positive and negative controls was transferred to the assay plate by a pintool work station. The plates were incubated at 37 C for 40 hours. The luminescence intensity were measured at 0h, 8h, 16h, 24h, 32h and 40h time points using ViewLux plate reader during compound treatment.
% is scaled to controls: 0 for no effect and ±100 for the full control effect.

For `C=CC(=O)OCC1CCCO1` (stereo not given), which “activity change, negative = cytotoxic” value is on record?
The value was 2.84%.

Which activity change, negative = cytotoxic does the source give for `O=C1c2ccccc2C(=O)c2cc(Cl)ccc21` here?
Its activity change, negative = cytotoxic is -4.67% [at 6.97 µM].

For `N#Cc1cscn1`, which “activity change, negative = cytotoxic” value is on record?
Its value is 0.227%.

Which “activity change, negative = cytotoxic” value does the source give for `CC(C)OC(=O)OCOP(=O)(CO[C@H](C)Cn1cnc2c(N)ncnc21)OCOC(=O)OC(C)C` here?
The value was 0.418% [at 35.3 µM].

Which “activity change, negative = cytotoxic” value does the source give for `CC(=O)OC(C)=O` here?
The value was 2.47%.

For `C/C=C(\C)C(=O)OCCc1ccccc1`, which “activity change, negative = cytotoxic” value is on record?
Its value is 1.57%.

Which “activity change, negative = cytotoxic” value does the source give for `CC(=O)CCc1ccc(OC(C)=O)cc1` here?
Its value is -10.6%.

For `Cn1c(=O)c2c(ncn2CCO)n(C)c1=O`, which “activity change, negative = cytotoxic” value is on record?
Its value is -0.63% [at 35.3 µM].

With `CCC/C=C(\C=O)CC` as the molecule, how does the “activity change, negative = cytotoxic” value read?
Its value is 0.597%.

Which “activity change, negative = cytotoxic” value does the source give for `Cc1c(NC(=O)c2cccnc2)c(=O)n(-c2ccccc2)n1C` here?
The value was 3.02% [at 35.3 µM].

Which “activity change, negative = cytotoxic” value does the source give for `C=C(C)c1cccc(C(C)(C)N=C=O)c1` here?
Its value is -1.41%.

Which “activity change, negative = cytotoxic” value does the source give for `O=C(O)CSCC(=O)NC1CCSC1=O` (stereo not given) here?
Its value is 1.95% [at 35.3 µM].

Which “activity change, negative = cytotoxic” value does the source give for `CCOc1ccccc1OCC1CNCCO1` (stereo not given) here?
Its value is 0.49% [at 35.3 µM].

With `CC(C)C1OCCN1CCOC(=O)NCCCCCCNC(=O)OCCN1CCOC1C(C)C` (stereo not given) as the molecule, how does the “activity change, negative = cytotoxic” value read?
Its value is -4.47%.

For `C/C(=C1\CCOC(=O)S1)N(C=O)Cc1cnc(C)nc1N`, which “activity change, negative = cytotoxic” value is on record?
Its value is -1.23% [at 35.3 µM].

For `C=CCN1C[C@H](C(=O)N(CCCN(C)C)C(=O)NCC)C[C@@H]2c3cccc4[nH]cc(c34)C[C@H]21`, which “activity change, negative = cytotoxic” value is on record?
Its value is 0.466% [at 35.3 µM].

Which “activity change, negative = cytotoxic” value does the source give for `O=C(Cn1ccnc1[N+](=O)[O-])NCc1ccccc1` here?
Its value is 2.2% [at 35.3 µM].

With `CC(C)Cn1cnc2c1c(=O)n(C)c(=O)n2C` as the molecule, how does the “activity change, negative = cytotoxic” value read?
Its value is -0.323% [at 35.3 µM].

Which “activity change, negative = cytotoxic” value does the source give for `Cc1cc(-c2ccccc2)nnc1NCCN1CCOCC1` here?
The value was 4.31% [at 35.3 µM].

Which “activity change, negative = cytotoxic” value does the source give for `Cc1ccccc1C(N)=O` here?
The value was 0.194%.

Which “activity change, negative = cytotoxic” value does the source give for `ONc1ccccc1` here?
Its value is -8.89%.

With `CN(C)CCCO[C@@H]1[C@H]2OC(C)(C)O[C@H]2O[C@@H]1C(O)CO` (stereo not given in full) as the molecule, how does the “activity change, negative = cytotoxic” value read?
The value was 1.17% [at 35.3 µM].

Which “activity change, negative = cytotoxic” value does the source give for `CC1=NN(c2ccc(S(=O)(=O)O)cc2)C(=O)C1` here?
The value was 2.1%.

With `OC[C@H]1O[C@@H](O[C@@H]2[C@@H](CO)O[C@](O)(CO)[C@H]2O)[C@H](O)[C@@H](O)[C@H]1O` as the molecule, how does the “activity change, negative = cytotoxic” value read?
Its value is 0.127% [at 35.3 µM].

For `N[C@@H](CSCCCO)C(=O)O`, which activity change, negative = cytotoxic is on record?
The activity change, negative = cytotoxic was 1.41% [at 15.8 µM].

For `Cc1ccnc(N)c1`, which “activity change, negative = cytotoxic” value is on record?
The value was 0.494%.

For `CC1OCCC1=O` (stereo not given), which “activity change, negative = cytotoxic” value is on record?
Its value is 0.205%.

Which “activity change, negative = cytotoxic” value does the source give for `CC(=O)Nc1ccc(OC(=O)c2ccccc2OC(C)=O)cc1` here?
The value was 2.63% [at 35.3 µM].

With `CCCc1ccc(O)cc1` as the molecule, how does the “activity change, negative = cytotoxic” value read?
Its value is 1.72%.

For `CCc1occc(=O)c1O`, which “activity change, negative = cytotoxic” value is on record?
Its value is -0.295%.

With `CCCCCC/C=C/C(=O)OC` as the molecule, how does the “activity change, negative = cytotoxic” value read?
The value was 0.771%.

With `C=CCOC(=O)CCCCCC` as the molecule, how does the “activity change, negative = cytotoxic” value read?
Its value is 1.74%.

With `CO[Si](CCCn1c(=O)n(CCC[Si](OC)(OC)OC)c(=O)n(CCC[Si](OC)(OC)OC)c1=O)(OC)OC` as the molecule, how does the “activity change, negative = cytotoxic” value read?
Its value is -1.42% [at 35.3 µM].

With `CCCC(=O)Nc1ccc(OCC(O)CNC(C)C)c(C(C)=O)c1` (stereo not given) as the molecule, how does the “activity change, negative = cytotoxic” value read?
Its value is 0.793% [at 35.3 µM].

With `CC1CCc2c(N3CCC(O)CC3)c(F)cc3c(=O)c(C(=O)O)cn1c23` (stereo not given) as the molecule, how does the “activity change, negative = cytotoxic” value read?
The value was 1.5% [at 35.3 µM].

Which “activity change, negative = cytotoxic” value does the source give for `CC(C)CO` here?
The value was 2.55%.

For `CC(=O)OCC(=O)Nc1cc(C#N)cc(NC(=O)COC(C)=O)c1Cl`, which “activity change, negative = cytotoxic” value is on record?
Its value is 0.225% [at 35.3 µM].

With `CCCC(CC)c1ccccc1` (stereo not given) as the molecule, how does the “activity change, negative = cytotoxic” value read?
Its value is 0.129%.

For `CCC(=O)Oc1ccc2c(c1)CC[C@@H]1[C@@H]2CC[C@@]2(C)[C@H]1C[C@@H](OC(=O)CC)[C@@H]2OC(=O)CC`, which “activity change, negative = cytotoxic” value is on record?
The value was -0.398% [at 35.3 µM].

With `CC(O)COC(C)(C)C` (stereo not given) as the molecule, how does the “activity change, negative = cytotoxic” value read?
Its value is 4.06%.

Source: PubChem BioAssay (Tox21)
